# hgDAF-12 ag – activates the H. glycines DAF-12 receptor ligand-binding domain; HEK293 GAL4-hgDAF12 UAS-luciferase reporter, agonist luminescence; normalized to butyrate control; activation, % at 6.8 µM; 1.8% of 370,000 active;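 active means activation above a cutoff set at the mean of all screened compounds plus 3 SD, cut at about 10% in these data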;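 further: 0% = DMSO wells and 100% = sodium butyrate wells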
# hcDAF-12 act – activates DAF-12 receptor from parasite H. contortus; AID 652067; activation, % at 6.8 µM; 1.4% of 370,000 active; HEK293 hcDAF-12 lit1-tk-luc reporter, luminescence; 0% DMSO, 100% Δ7-dafachronic acid;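 active means activation above the mean of all tested compounds plus 3 SD, cut at about 5.5% in these data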;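 further: 100% = response to 3 µM Δ7-dafachronic acid high control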
# ssDAF-12 act – activates DAF-12 receptor from parasite S. stercoralis; HEK293 ssDAF-12/GRIP1 lit1-tk-luc reporter, luminescence; % of 3 µM dafachronic acid response; activation, % at 6.8 µM; 1% of 370,000 active; AID 652126;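 active means activation above the mean over all tested compounds plus 3 SD, cut at about 0.9% in these data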;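 further: 0% = DMSO-only wells and 100% = 3 µM delta7-dafachronic acid wells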
# Wnt bcat act – Wnt/beta-catenin pathway activation; Wnt/beta-catenin reporter cell assay, activator, plate reader; activation, % at 9.35 µM; 1.2% of 300,000 active; AID 743398; in the data active means activation above about 30%, passing the limit was not always enough; inconclusive means no clear call, values can overlap the other calls;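 further: 0% = neutral control wells and 100% = positive control wells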
# esBAF inh – SWI/SNF esBAF complex inhibition; AID 602393; 2% of 350,000 active; mouse ES cells, Bmi1-luciferase knock-in reporter, 24 h; 100% = twice the neutral-well signal; reporter increase, % at 12.5 µM; in the data active means activation above about 40%; inconclusive means no clear call, values can overlap the other calls;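 further: 0% = median of the plate's neutral control wells and 100% = double that signal; a rise in the Bmi1 reporter signal indicates esBAF inhibition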
# DAX1 StAR inh – DAX1 (NR0B1) inhibition, primary screen | 1.1% of 370,000 active | HEK293T StAR-luciferase reporter, SF-1/DAX-1 repression relief | inhibition, % at 6.8 µM;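 active means inhibition above the mean over all tested compounds plus 3 SD, cut at about 3.6% in these data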;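 further: 0% = DAX-1 cells with DMSO and 100% = cells lacking DAX-1 with DMSO; higher inhibition means more luminescence from relief of DAX-1 repression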
# DAX1 inh confirm – NR0B1 (human) inhibition, confirmation | shares compounds with DAX1 StAR inh | HEK293T StAR-promoter luciferase reporter, SF-1/DAX-1 repression | inhibition, % at 6.8 µM | 87% of 2,400 active | AID 652134;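 active means inhibition above the average of every tested compound plus 3 SD, cut at about 3.8% in these data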;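 further: 0% = DAX-1 cells with DMSO and 100% = no DAX-1 control cells with DMSO; active compounds raise luminescence by relieving repression of the StAR reporter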
# Target sequence (P51843 whole entry, looked up): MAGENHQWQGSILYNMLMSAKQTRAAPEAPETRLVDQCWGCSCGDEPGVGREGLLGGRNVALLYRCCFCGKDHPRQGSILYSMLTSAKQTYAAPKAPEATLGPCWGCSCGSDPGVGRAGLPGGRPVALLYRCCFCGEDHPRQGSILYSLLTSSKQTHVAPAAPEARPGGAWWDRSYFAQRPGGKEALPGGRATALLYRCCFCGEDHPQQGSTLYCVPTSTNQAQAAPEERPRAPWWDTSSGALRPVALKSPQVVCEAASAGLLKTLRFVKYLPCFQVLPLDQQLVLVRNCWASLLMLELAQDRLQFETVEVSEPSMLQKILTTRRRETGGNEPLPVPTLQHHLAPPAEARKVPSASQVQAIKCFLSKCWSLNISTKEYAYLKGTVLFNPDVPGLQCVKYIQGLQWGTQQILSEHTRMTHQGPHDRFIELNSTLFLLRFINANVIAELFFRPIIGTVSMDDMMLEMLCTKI
# SF1 AF2mut Luc – counter-screen for DAX1 inhibitors: nonselective inhibitors with SF-1 AF2 mutant; shares compounds with DAX1 StAR inh; HEK293 StAR-luciferase, luminescence; inhibition, % at 6.8 µM; 78% of 2,400 active; AID 652136;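 active means inhibition above the mean of all tested compounds plus 3 SD, cut at about 3% in these data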;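 further: 0% = DAX-1 transfected cells with DMSO and 100% = cells without DAX-1 with DMSO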
# * hit, by the source's call; ? = inconclusive; . = no result shown. Hits are enriched below; roughly 4.2% of the tested compounds scored in any of these assays.
SMILES,hgDAF-12 ag,hcDAF-12 act,ssDAF-12 act,Wnt bcat act,esBAF inh,DAX1 StAR inh,DAX1 inh confirm,SF1 AF2mut Luc
Cc1ccc(-c2cc(C(=O)N3CCCC3)no2)cc1,6,4,-1,1,-56,4.9*,8.6*,0
COc1ccc(O)c(C(=O)CC(=O)c2ccncc2)c1,12*,1,-1,29,13,4.7*,5.7*,3.6*
C[C@H]1CN([C@@H](C)CO)C(=O)c2cccc(NC(=O)Nc3ccc(F)cc3)c2O[C@@H]1CN(C)Cc1ccc(Cl)c(Cl)c1,.,.,.,.,2,.,.,.
O=C(OCC(=O)N1CCN(c2ccccc2)CC1)c1cccc([N+](=O)[O-])c1,0,-1,-1,-2,-2,0,.,.
Cc1cs/c(=N/C(=S)Nc2ccccc2)n1C,13*,2,0.9*,5,.,5.6*,12*,5.8*
C[C@H](CO)N1C[C@H](C)[C@@H](CN(C)S(C)(=O)=O)Oc2ccc(NS(=O)(=O)c3cccs3)cc2C1=O,.,.,.,.,-8,.,.,.
CNC[C@H]1Oc2ccc(NS(=O)(=O)c3cccs3)cc2C(=O)N([C@@H](C)CO)C[C@H]1C,.,.,.,.,2,.,.,.
Cc1ccc(S(=O)(=O)N(C)C[C@H]2Oc3c(NC(=O)Nc4c(C)noc4C)cccc3C(=O)N([C@H](C)CO)C[C@@H]2C)cc1,.,.,.,.,-4,.,.,.
O=C(Cc1cccs1)N(Cc1cccs1)C1(C(=O)NC2CCCCC2)CCCCC1,2,-1,-1,-6,-10,0,.,.
Nc1cnn(C2OC(CO)C(O)C2O)c(=O)n1 (configuration not stated),-4,1,-2,0,5,4.6*,6.8*,0
O=C(N/N=C/c1ccccc1OC(=O)c1ccc2c(c1)OCO2)c1cccc(F)c1,5,-1,-1,.,.,0,.,.
COc1ccc(CN(C)C[C@@H]2OCCCC[C@H](C)Oc3ccc(N(C)C)cc3C(=O)N([C@H](C)CO)C[C@H]2C)cc1,.,.,.,.,0,.,.,.
CCOC(=O)N1CCN(c2ccc(C(=O)CC)cc2F)CC1,1,-1,-1,.,-18,0,.,.
Cc1ccc(-c2nc3ccc(C)cn3c2Cc2ccccc2C(F)(F)F)cc1,12*,3,0,21,16,5.7*,5.0*,4.1*
CCCC(=O)N1CCCC(c2nc(-c3cccc(OC)c3)no2)C1 (configuration not stated),12*,4,-1,11,.,4.6*,12*,5.7*
C=C1CCCC2OC(CC3=CC4/C(C)=C/CC(C)CC(/C=C(\C)C(O)C5CC(O)C(O)C(CCC(O)/C=C/C(C)=C/CCC6=NCCC(C3)C64C)O5)OC(=O)CC3OC(C(O)C1)C(O)C3O)CC(O)C2O (configuration not stated),0,5.8*,0,-2,-13,7.9*,11*,-3
C/C(=N/NC(=O)c1ccoc1C)c1cccs1,9,5,0,.,.,7.8*,12*,7.3*
O=C(CSc1n[nH]c(=O)n1C1CC1)Nc1ccccc1,-1,0,-2,0,1,11*,2,2
CCOc1cccc(C(=O)Nc2nnc(-c3ccco3)s2)c1,11*,5,1,1,-42,5.0*,15*,5.1*
CCN(c1ccccc1C)S(=O)(=O)c1nnc(NC(=O)c2ccco2)s1,-1,-2,-1,0,-2,4.8*,0,0
Cc1nc2ccc(NC(=O)c3ccc(Br)o3)cc2s1,5,1,-2,14,.,6.2*,14*,7.6*
CCNC(=O)[C@@H]1[C@@H](CO)[C@@H]2Cn3c(ccc(-c4ccccc4)c3=O)[C@@H]2N1Cc1ccc2c(c1)OCO2,.,.,.,.,3,.,.,.
CC1Cc2cc(-c3csc(NC(=O)Cc4cccs4)n3)ccc2N1S(C)(=O)=O (configuration not stated),-12,-6,-3,.,.,-5,.,.
CCCCC(=O)NC(=S)NNC(=O)CC#N,0,-2,-1,.,3,4.7*,2,0
O=C1C=C(Nc2ccccc2)c2ccccc2C1=O,-8,-1,-1,4,.,-2,.,.
SMILES,hgDAF-12 ag,hcDAF-12 act,ssDAF-12 act,Wnt bcat act,esBAF inh,DAX1 StAR inh,DAX1 inh confirm,SF1 AF2mut Luc
CN(C)Cc1cn(CC[C@@H]2CC[C@@H](NC(=O)Nc3ccc4c(c3)OCO4)[C@@H](CO)O2)nn1,.,.,.,.,5,.,.,.
O=C(C[C@H]1CC[C@H](NC(=O)Nc2ccccc2F)[C@@H](CO)O1)NCc1ccc(Cl)cc1,.,.,.,.,2,.,.,.
CCN(CC(=O)Nc1ccc2c(c1)OCCO2)C(=O)c1ccc(C(F)(F)F)cc1,7,3,-1,-2,.,5.2*,5.9*,3.0*
CNC[C@@H]1Oc2c(NC(=O)c3cc(C)nn3C)cccc2C(=O)N([C@H](C)CO)C[C@H]1C,.,.,.,.,-3,.,.,.
C[C@@H]1CN([C@H](C)CO)C(=O)c2cccc(NC(=O)Nc3ccc(C(F)(F)F)cc3)c2O[C@H]1CN(C)C(=O)Nc1ccccc1,.,.,.,.,6,.,.,.
Cc1ccc2nc(-c3ccc(Cl)cc3)c(CC3CCCCC3)n2c1,23*,7.4*,1,?,12,6.2*,5.3*,4.9*
Fc1ccc(-c2nnc(-c3ccc(Cl)cc3Cl)o2)cc1,12*,5,0,20,31,5.3*,8.3*,3.6*
Nc1c(C(=O)Nc2ccc3c(c2)OCCO3)nnn1Cc1cccc(F)c1,7,0,-1,?,69*,7.7*,9.4*,5.3*
CS(=O)(=O)Nc1ccc2c(c1)[C@H]1C[C@@H](CC(=O)N3CCc4ccccc4C3)O[C@H](CO)[C@H]1O2,.,.,.,.,1,.,.,.
CCS(=O)(=O)Nc1ccc2c(c1)C(=O)N(C)C[C@@H](OC)[C@H](C)CN(CCC(F)(F)F)[C@@H](C)CO2,.,.,.,.,-16,.,.,.
CO[C@H]1CN(C)C(=O)c2cc(NC(C)=O)ccc2OC[C@@H](C)N(Cc2ccc(F)cc2)C[C@@H]1C,.,.,.,.,0,.,.,.
Fc1cccc(F)c1CSc1nc2ccccc2[nH]1,12*,4,0,.,42*,5.1*,16*,7.8*
CC(=O)c1sc(NC(=O)c2ccc(Br)o2)nc1C,7,3,2.1*,22,25,4.6*,4.1*,5.4*
Cc1cccc(C#Cc2ccccc2)n1,11*,3,0,67*,11,4.9*,7.3*,4.9*
CC(C)N=C1NN=C(c2ccc(F)cc2)CS1,13*,5,-1,9,-17,5.9*,11*,6.0*
O=C(CN1C(=O)S/C(=C\c2ccccc2)C1=O)NCCCn1ccnc1,3,1,-1,-2,-2,0,.,.
C[C@H](CO)N1C[C@H](C)[C@@H](CN(C)S(=O)(=O)c2cn(C)cn2)Oc2c(NS(=O)(=O)c3ccc(Cl)cc3)cccc2C1=O,.,.,.,.,-3,.,.,.
O=C(NCCc1ccc(Cl)cc1)c1ccc2nccnc2c1,8,4,0,25,33,5.4*,8.2*,7.9*

# Bioassay records: PubChem BioAssay, several laboratories
